Measurements published in the supplement of paper PMC9135407.
Several values for one entry are separate records, joined by “and”; a condition that tells them apart may be missing. Identical values can stand only once. Counter-ions that a name gives are not always drawn. In all, about 5,800 compounds went through this assay and about 620 (11%) showed activity. Shown is part of a subset that was picked to be rich in actives. A number with no mark means an inactive call.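 Rule for the calls: active = score above a cut-off or among the top three wells of a plate; in these data no inactive exceeds 0.85.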

Tested on: primary human hepatic stellate cells (donor 1)
Assay: scaled lipid accumulation score (0 = DMSO-like, 1 = nortriptyline-like); higher = stronger HSC inactivation (lipid re-accumulation), active = hit call of the paper
Details: 48 h
[1] = library stock concentration: 3.33 mM
[2] = library stock concentration: 10 mM
[3] = library stock concentration: 1 mM
[4] = library stock concentration: 4.9 mM

## CS(=O)(=O)CCNCc1ccc(-c2ccc3ncnc(Nc4ccc(OCc5cccc(F)c5)c(Cl)c4)c3c2)o1.Cc1ccc(S(=O)(=O)O)cc1.Cc1ccc(S(=O)(=O)O)cc1 [listing 1 of 2 here]
[1]
  scaled lipid accumulation score: 1.36 (active)
[2]
  scaled lipid accumulation score: 1.55 (active)

## CS(=O)(=O)CCNCc1ccc(-c2ccc3ncnc(Nc4ccc(OCc5cccc(F)c5)c(Cl)c4)c3c2)o1.Cc1ccc(S(=O)(=O)O)cc1.Cc1ccc(S(=O)(=O)O)cc1 [listing 2 of 2 here]
[2]
  scaled lipid accumulation score: 1.23 (active)

## CCCCC[C@H](O)/C=C/[C@@H]1[C@@H](C/C=C/CCCC(=O)O)[C@@H](O)C[C@H]1O [5-trans Prostaglandin F2.alpha. (tromethamine salt)]
[3]
  scaled lipid accumulation score: ≤ 0

## CCCCC[C@H](O)/C=C/[C@@H]1[C@@H](C/C=C/CCCC(=O)O)[C@@H](O)C[C@H]1O [5-trans Prostaglandin F2.alpha.]
[3]
  scaled lipid accumulation score: ≤ 0

## CC(C)(C)n1nc(Cc2cccc3ccccc23)c2c(N)ncnc21
[3]
  scaled lipid accumulation score: ≤ 0

## CCCCC[C@@](C)(O)/C=C/[C@H]1C(=O)C[C@H](O)[C@@H]1C/C=C\CCCC(=O)O [15(R)-15-methyl Prostaglandin D2]
[3]
  scaled lipid accumulation score: ≤ 0

## CCCCCCCCCCCCCC(=O)N[C@H](C)[C@@H](O)c1ccccc1 [D-erythro-MAPP]
[3]
  scaled lipid accumulation score: ≤ 0 and 0.048

## CC1(C2CCCC2)Cc2cc(OCC(=O)O)c(Cl)c(Cl)c2C1=O (configuration not stated)
[2]
  scaled lipid accumulation score: ≤ -0.055
Library stock concentration: 14 mM
  scaled lipid accumulation score: ≤ -0.021

## N[C@@H](C(=O)N[C@@H]1C(=O)N2C(C(=O)O)=C(CSc3cn[nH]n3)CS[C@H]12)c1ccc(O)cc1
[2]
  scaled lipid accumulation score: ≤ 0

## CCCCC/C=C/C=C1/C=CC(=O)[C@@H]1C/C=C\CCCC(=O)O [15-deoxy-.DELTA.12,14-Prostaglandin A2]
[3]
  scaled lipid accumulation score: ≤ 0

## CCC(=O)c1ccc2c(c1)N(CCCN(C)C)c1ccccc1S2.Cl [Propionylpromazine hydrochloride]
[2]
  scaled lipid accumulation score: 0.862 (active)

## CC(=O)c1ccc2c(c1)N(CCCN(C)C)c1ccccc1S2.O=C(O)/C=C\C(=O)O [Acepromazine maleate]
[2]
  scaled lipid accumulation score: 0.989 (active)

## CC(=O)c1ccc2c(c1)N(CCCN(C)C)c1ccccc1S2 [Acepromazine maleate]
Library stock concentration: 4.5 mM
  scaled lipid accumulation score: 0.524

## CC(=O)c1ccc2c(c1)N(CCCN(C)C)c1ccccc1S2 [Acetopromazine maleate salt]
  scaled lipid accumulation score: 0.726

## CC#CCC(C)[C@@H](O)/C=C/[C@@H]1[C@H]2C/C(=C\CCCC(=O)O)C[C@H]2C[C@H]1O (stereo partly drawn) [5-cis-15(R)-Iloprost]
[3]
  scaled lipid accumulation score: ≤ 0

## CN(C)[C@@H]1C(O)=C(C(N)=O)C(=O)[C@@]2(O)C(O)=C3C(=O)c4c(O)cccc4[C@@](C)(O)[C@H]3[C@H](O)[C@@H]12 [Oxytetracycline]
Library stock concentration: 4 mM
  scaled lipid accumulation score: 0.025
[2]
  scaled lipid accumulation score: ≤ 0

## CN(C)[C@@H]1C(O)=C(C(N)=O)C(=O)[C@@]2(O)C(O)=C3C(=O)c4c(O)cccc4[C@@](C)(O)[C@H]3[C@H](O)[C@@H]12 [Oxytetracycline hydrochloride]
[2]
  scaled lipid accumulation score: ≤ 0

## CN(C)[C@@H]1C(O)=C(C(N)=O)C(=O)[C@@]2(O)C(O)=C3C(=O)c4c(O)cccc4[C@@](C)(O)[C@H]3[C@H](O)[C@@H]12 [Oxytetracycline dihydrate]
  scaled lipid accumulation score: 0.056

## C[C@@H](O)CN(CCN(C[C@@H](C)O)C[C@@H](C)O)C[C@@H](C)O
[2]
  scaled lipid accumulation score: ≤ 0

## NNC(=O)c1ccncc1.Nc1ccc(C(=O)O)c(O)c1 [Pasiniazid]
[2]
  scaled lipid accumulation score: ≤ -0.027

## C#CCCC[C@@H](O)CCCCCCCCCCC(=O)O [12(S)-hydroxy-16-Heptadecynoic Acid]
[3]
  scaled lipid accumulation score: ≤ 0

## COC(=O)CCSCc1ccc(-c2onc(C)c2NC(=O)OC(C)c2ccccc2Cl)cc1 (configuration not stated)
[1]
  scaled lipid accumulation score: 0.07
[2]
  scaled lipid accumulation score: ≤ 0

## O=C(O)c1c(Sc2ccccc2)c2cc(Cl)ccc2n1Cc1ccc(Cl)cc1
[2]
  scaled lipid accumulation score: ≤ -0.001

## Cl.Clc1ccc(Cn2c(CN3CCCC3)nc3ccccc32)cc1 [Clemizole hydrochloride]
[2]
  scaled lipid accumulation score: 0.991 (active)

## Clc1ccc(Cn2c(CN3CCCC3)nc3ccccc32)cc1 [Clemizole hydrochloride]
  scaled lipid accumulation score: 0.205

## CCCCCC(O)C=CC1C2CC(CO2)C1CC=CCCCC(=O)O (configuration not stated)
[3]
  scaled lipid accumulation score: ≤ 0 and ≤ -0.021

## COCC[n+]1c2c(n(Cc3cnccn3)c1C)C(=O)c1ccccc1C2=O [YM155 (Sepantronium Bromide)]
[1]
  scaled lipid accumulation score: 0.529
[2]
  scaled lipid accumulation score: 0.748

## N#Cc1c(C2CCNCC2)cc(-c2c(O)cccc2OCC2CC2)nc1N [IKK-2 Inhibitor VIII]
[1]
  scaled lipid accumulation score: 0.136

## Cl.N#CC1=C(N)NC(=C2C(=O)C=CC=C2OCC2CC2)C=C1C1CCNCC1
[2]
  scaled lipid accumulation score: 1.09 (active)

## N#Cc1c(C2CCNCC2)cc(-c2c(O)cccc2OCC2CC2)nc1N
Library stock concentration: 80 uM
  scaled lipid accumulation score: ≤ -0.016
Library stock concentration: 400 uM
  scaled lipid accumulation score: ≤ -0.016
Library stock concentration: 2 mM
  scaled lipid accumulation score: 0.483

## N#CCCc1ccc2c(c1)-c1[nH]c3ccc([N+](=O)[O-])cc3c1CC(=O)N2 [Alsterpaullone, 2-Cyanoethyl]
[1]
  scaled lipid accumulation score: 0.08

## CCCCCCCC/C=C\CCCCCCCCCCCCCC(=O)N[C@@H](CO)[C@H](O)/C=C/CCCCCCCCCCCCC [Nervonic Ceramide]
[3]
  scaled lipid accumulation score: 0.002

## CCCCC[C@@H](O)/C=C/[C@H]1[C@H](O)CC(=O)[C@@H]1C/C=C\CCCC(=O)O [15(R)-Prostaglandin E2]
[3]
  scaled lipid accumulation score: ≤ 0

## CCSc1ccc2c(c1)N(CCCN1CCN(C)CC1)c1ccccc1S2 [Thiethylperazine malate]
  scaled lipid accumulation score: 0.362

## CN1CCN(CCCN2c3ccccc3Sc3ccc(C(F)(F)F)cc32)CC1
[2]
  scaled lipid accumulation score: 0.99 (active)

## CN1CCN(CCCN2c3ccccc3Sc3ccc(C(F)(F)F)cc32)CC1.Cl.Cl [Trifluoperazine]
Library stock concentration: 10.4 mM
  scaled lipid accumulation score: 0.892 (active)

## CN1CCN(CCCN2c3ccccc3Sc3ccc(C(F)(F)F)cc32)CC1 [Trifluoperazine 2HCl]
[1]
  scaled lipid accumulation score: ≤ 0
[2]
  scaled lipid accumulation score: 0.815

## CN1CCN(CCCN2c3ccccc3Sc3ccc(C(F)(F)F)cc32)CC1 [Trifluoperazine hydrochloride]
[2]
  scaled lipid accumulation score: 0.396

## CN1CCN(CCCN2c3ccccc3Sc3ccc(C(F)(F)F)cc32)CC1 [Trifluoperazine]
[4]
  scaled lipid accumulation score: 0.434

## CN1CCN(CCCN2c3ccccc3Sc3ccc(C(F)(F)F)cc32)CC1.Cl.Cl [Trifluoperazine dihydrochloride]
[2]
  scaled lipid accumulation score: 0.914 (active)

## CN1CCN(CCCN2c3ccccc3Sc3ccc(C(F)(F)F)cc32)CC1 [Trifluoperazine dihydrochloride]
  scaled lipid accumulation score: 0.393

## CN(C)CCCN1c2ccccc2Sc2ccc(C(F)(F)F)cc21 [Triflupromazine hydrochloride]
  scaled lipid accumulation score: 0.585
Library stock concentration: 5.1 mM
  scaled lipid accumulation score: 0.697
[2]
  scaled lipid accumulation score: 0.508 and 0.792

## O=C(O)CCC/C=C\C[C@@H]1[C@@H](/C=C/[C@@H](O)COc2cccc(C(F)(F)F)c2)[C@H](O)C[C@@H]1O [Fluprostenol]
[3]
  scaled lipid accumulation score: 0.005 and ≤ -0.021

## Cn1c(=O)cc(N2CCC[C@@H](N)C2)n(Cc2cc(F)ccc2C#N)c1=O [Trelagliptin]
[1]
  scaled lipid accumulation score: ≤ -0.009
[2]
  scaled lipid accumulation score: ≤ 0

## O=C(O)CCC/C=C\C[C@H]1C(=O)C=C[C@@H]1/C=C/[C@@H](O)CCc1ccccc1 [17-phenyl trinor Prostaglandin A2]
[3]
  scaled lipid accumulation score: ≤ 0

## Cc1cc([N+](=O)[O-])ccc1NS(=O)(=O)c1cc(Cl)ccc1Cl
[1]
  scaled lipid accumulation score: ≤ -0.009
[2]
  scaled lipid accumulation score: 0.147

## Nc1nc2c(cnn2CCc2ccccc2)c2nc(-c3ccco3)nn12
[2]
  scaled lipid accumulation score: 0.583

## CCCCC[C@@](C)(O)/C=C/[C@H]1[C@H](O)CC(=O)[C@@H]1C/C=C\CCCC(=O)O [15(R)-15-methyl Prostaglandin E2]
[3]
  scaled lipid accumulation score: ≤ 0

## CCCCC/C=C\C/C=C\C/C=C\C/C=C\CCCC(=O)O[C@@H](CO)COCCCCCCCCCCCCCCCC [1-Hexadecyl-2-arachidonoyl-glycerol]
[3]
  scaled lipid accumulation score: 0.044

## CC(C)Oc1ccc(C(=O)N[C@H](CNC(=O)CN(C)C)Cc2ccc(-c3cn4cccc([C@H](C)O)c4n3)cc2)cc1Cl [listing 1 of 2 here]
[1]
  scaled lipid accumulation score: 0.464

## CC(C)Oc1ccc(C(=O)N[C@H](CNC(=O)CN(C)C)Cc2ccc(-c3cn4cccc([C@H](C)O)c4n3)cc2)cc1Cl [listing 2 of 2 here]
[2]
  scaled lipid accumulation score: 0.882 (active)

## CCCCCCCC/C=C\CCCCCCCC(=O)N[C@H](CO)Cc1ccc(O)cc1
[3]
  scaled lipid accumulation score: ≤ 0

## COCCOc1cc2ncnc(Cl)c2cc1OCCOC
[2]
  scaled lipid accumulation score: ≤ 0

## CN1[C@@H](CC(=O)c2ccccc2)CCC[C@H]1C[C@H](O)c1ccccc1
[2]
  scaled lipid accumulation score: ≤ 0

## CN1[C@@H](CC(=O)c2ccccc2)CCC[C@H]1C[C@H](O)c1ccccc1 [Lobeline hydrochloride]
[2]
  scaled lipid accumulation score: ≤ 0 and 0.256

## O=C(O)COCCN1CCN([C@H](c2ccccc2)c2ccc(Cl)cc2)CC1
[2]
  scaled lipid accumulation score: ≤ 0

## O=C(O)COCCN1CCN(C(c2ccccc2)c2ccc(Cl)cc2)CC1 (configuration not stated) [Cetirizine dihydrochloride]
  scaled lipid accumulation score: 0.024
[2]
  scaled lipid accumulation score: 0.244 and ≤ -0.001

## CN(C)C(=O)C(CCN1CCC(O)(c2ccc(Cl)cc2)CC1)(c1ccccc1)c1ccccc1 [Loperamide HCl]
[1]
  scaled lipid accumulation score: 0.485
[2]
  scaled lipid accumulation score: 0.611

## O=C(O)COCCN1CCN(C(c2ccccc2)c2ccc(Cl)cc2)CC1 (configuration not stated) [Cetirizine]
[2]
  scaled lipid accumulation score: ≤ 0

## CN1[C@@H](CC(=O)c2ccccc2)CCC[C@H]1C[C@H](O)c1ccccc1 [Lobeline alpha (-) hydrochoride]
  scaled lipid accumulation score: 0.216

## O=C(O)COCCN1CCN(C(c2ccccc2)c2ccc(Cl)cc2)CC1 (configuration not stated) [Cetirizine DiHCl]
[1]
  scaled lipid accumulation score: ≤ 0
[2]
  scaled lipid accumulation score: ≤ 0

## CSc1ccc2c(c1)N(CCC1CCCCN1C)c1ccccc1S2 (configuration not stated) [Thioridazine hydrochloride]
  scaled lipid accumulation score: 0.711
[4]
  scaled lipid accumulation score: 0.586
[2]
  scaled lipid accumulation score: 0.072 and 0.283

## O=C(O)COCCN1CCN(C(c2ccccc2)c2ccc(Cl)cc2)CC1 (configuration not stated) [Cetirizine hydrochloride]
[2]
  scaled lipid accumulation score: ≤ -0.027

## CN1CCC[C@@H]1CCO[C@](C)(c1ccccc1)c1ccc(Cl)cc1 [Clemastine fumarate] [listing 1 of 2 here]
  scaled lipid accumulation score: 0.619

## CN1[C@@H](CC(=O)c2ccccc2)CCC[C@H]1C[C@H](O)c1ccccc1 [alpha-Lobeline hydrochloride]
[2]
  scaled lipid accumulation score: 0.493

## CSc1ccc2c(c1)N(CCC1CCCCN1C)c1ccccc1S2 (configuration not stated) [Thioridazine HCl]
Library stock concentration: 5.4 mM
  scaled lipid accumulation score: 0.47

## CN1CCC[C@@H]1CCO[C@](C)(c1ccccc1)c1ccc(Cl)cc1 [Clemastine fumarate] [listing 2 of 2 here]
Library stock concentration: 5.8 mM
  scaled lipid accumulation score: 0.885 (active)

## CN(C)C(=O)C(CCN1CCC(O)(c2ccc(Cl)cc2)CC1)(c1ccccc1)c1ccccc1 [Loperamide hydrochloride]
  scaled lipid accumulation score: 0.682
[2]
  scaled lipid accumulation score: 0.699 and 0.787

## CN1CCC[C@@H]1CCO[C@](C)(c1ccccc1)c1ccc(Cl)cc1 [Clemastine]
[2]
  scaled lipid accumulation score: 0.362

## CN1[C@@H](CC(=O)c2ccccc2)CCC[C@H]1C[C@H](O)c1ccccc1 [Lobeline]
Library stock concentration: 5.9 mM
  scaled lipid accumulation score: ≤ -0.006

## CN1CCC[C@@H]1CCO[C@](C)(c1ccccc1)c1ccc(Cl)cc1 [Clemastine Fumarate]
[1]
  scaled lipid accumulation score: 0.249
[2]
  scaled lipid accumulation score: 0.819

## CN1CCC[C@@H]1CCO[C@](C)(c1ccccc1)c1ccc(Cl)cc1.O=C(O)/C=C/C(=O)O [Clemastine fumarate]
[2]
  scaled lipid accumulation score: 0.861 (active)

## CN1CCCC1CCOC(C)(c1ccccc1)c1ccc(Cl)cc1.O=C(O)/C=C/C(=O)O (configuration not stated) [Clemastine fumarate]
[2]
  scaled lipid accumulation score: 0.942 (active)
